# KDM5B inhibitor – KDM5B demethylase inhibition; Q9UGL1; KDM5B demethylase, FDH-coupled NADH fluorescence (FDH is formaldehyde dehydrogenase); Potency, µM (titrated, usually from 57.7 µM), usual class: inhibitors; 2.6% of 220,000 active; AID 1347165; active = well fitted inhibition curve with a large enough effect; note: 0% is about no effect; nearly all actives have a fitted effect of over 70% in size
#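 KDM5BΔAP (200 nM final) in 50 mM HEPES pH 7.5, 0.01% Tween-20 was preincubated 10 min at RT with compound over a concentration range. Substrate mix (H3K4me3 12.5 µM, α-KG 25 µM, Fe²⁺, ascorbate, NAD⁺, FDH) was added, and NADH fluorescence change over 30 min gave dose-response curves.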
# Active calls of the source: *; i = inactive. Shown is part of a subset that was picked to be rich in hits. Potency is the fitted concentration of half-maximal effect.
SMILES,KDM5B inhibitor
CC(=O)Nc1ccc(C(=O)NC2CCC3CCCCC3C2)s1 (stereo not drawn),i
O=C(NCC1CCN(c2cc(-c3ccccc3)[nH]n2)CC1)c1ccc2nc[nH]c2c1,i
CCOc1ccc(CCNC(=O)c2cccn2-c2nnc(N3CCCC3)s2)cc1OCC,i
CN(C)c1ccc(CN2CCc3nc(C4CC4)nc(-c4ccc(O)cc4)c3CC2)cc1,i
CCOc1ccc(NC(=O)Cn2c(C)cc3nc4n(c(=O)c32)CCC4)cc1,i
COc1ccc(-c2noc([C@@H]3CCCN3C(=O)c3ccc(OC)c(OC)c3)n2)cc1,i
Cn1cc(C(=O)O)c(-c2ccc3c(c2)OCCCO3)n1,i
CC(=O)c1sc(Nc2cc(C)ccc2C)nc1C,i
Cc1ccccc1-c1nc(-c2c(C)noc2C)cc2cc(CN(C)C)oc12,i
COc1ccc(OCC2(C)COc3ccc(C(=O)Nc4ccn(C)n4)cc3N2)cc1 (stereo not drawn),31.6µM*
Cc1ncccc1Oc1ncnc(N2CCC3(CC(=O)NC3=O)C2)c1C (stereo not drawn),i
O=C(NCCCn1nccc1C1CC1)[C@H]1CNC[C@@H](C(=O)N2CCCC2)C1,i
COc1ccc(Cc2nc3nccc(-c4ccc(OC)cc4)n3n2)cc1,14.1µM*
Cc1noc(C)c1-c1cc2cc(CO)oc2c(-c2ccc(F)c(Cl)c2)n1,31.6µM*
Cc1cc(Cl)ccc1NC(=O)c1cc2ccccn2n1,i
CCC(=O)N1CCc2c(sc3ncnc(N)c23)C1,28.2µM*
CC(C)C[C@@H]1N[C@H](C(=O)NC2CCC2)Cc2cn(CC3CC3)c3cccc1c23,i
N#Cc1ccc(N2CCN(C(=O)CNC(N)=O)CC2=O)cc1,i
O=C(CC1=CCCCC1)N1C[C@@H](CO)[C@H](c2nc(C3CC3)no2)C1,i
Cc1cc(C(=O)N2CCn3nc(C(C)O)cc3C2)c2ccc(F)cc2n1 (stereo not drawn),i
CCCCCCCNC(=O)Cc1cccs1,i
Cc1ccc(NC(=O)/C(C#N)=C\c2ccc(OC(F)F)cc2)c(C)c1,i
CN1Cc2cccn2CC1CNC(=O)c1nccn1C (stereo not drawn),14.1µM*
c1ccc2oc(CN3Cc4[nH]cnc4C[C@H]3c3nc(-c4ccc5c(c4)OCO5)no3)cc2c1,35.5µM*
COc1ccc(CNC(=O)Cc2c(C)c3c(O)cc(C)cc3oc2=O)cc1OC,i
SMILES,KDM5B inhibitor
CS(=O)(=O)N1CCCC(C(=O)NCCN2CCc3ccccc3C2)CCNC(=O)CC1 (stereo not drawn),i
COc1cccc(C(=O)Nc2ccccc2-c2nnc(-c3cccc(OC)c3)o2)c1,i
Cc1ccc(C(=O)NC2CCc3nnc(C4CC4)n3CC2)c(=O)[nH]1 (stereo not drawn),31.6µM*
Cc1ccc(Oc2ccccc2NC(=O)CC(C)(C)CC(=O)O)cc1,i
COc1ccc(NC(=O)Nc2ccc(C)n(CC(=O)O)c2=O)cc1,i
Cc1cccc(=O)n1CCC(=O)N1Cc2[nH]cnc2CC1C(=O)O (stereo not drawn),i
Cc1cc2oc(C(=O)Nc3ccc(F)cc3)cc(=O)c2cc1C,i
CCOc1ccc(CCNc2nc3c(-c4ccc(C)cc4)nnn3c3ccccc23)cc1OCC,i
CN(C)C[C@@H]1CN(Cc2cccnc2)C[C@H]1NC(=O)c1ccc(F)c(Cl)c1,i
O=C1Cc2c(-c3ccc4ccccc4c3)n[nH]c2CN1CCc1ccncc1,i
CCCc1cc(C(=O)N2CCC(=O)N(CC3CC3)C(C(C)C)C2)cs1 (stereo not drawn),i
CCn1cnnc1CCNC(=O)c1cc(-c2ccc(C)cc2)nc2ccccc12,28.2µM*
CCCc1nc2c(-c3ccc(F)cc3)c(C)[nH]n2c(=O)c1Cl,i
Cc1ccc(NC(=O)C(C)N2CCc3ccccc3C2)cc1 (stereo not drawn),i
O=C1COc2ccc(-c3ccoc3)nc2CN1Cc1ccccc1,31.6µM*
COc1ccc(C(=O)NC2CCCC2)c(OC)c1,i
O=C(NCCc1ccccc1)C1CC(=O)N(c2n[nH]c3cccc(F)c23)C1 (stereo not drawn),i
O=C(COC(=O)c1ccc(S(=O)(=O)N2CCCCCC2)cc1)Nc1ccc(Cl)cn1,i
CCCN(CC1CCOC1)C(=O)NCc1ccc(F)cc1 (stereo not drawn),i
COc1ccc(NC(=O)c2ccc(NC(=O)c3ccc4ccccc4n3)cc2)cc1,i
COCc1ccc2c(c1)c(OC(C)(C)C(=O)NC1CCC(O)CC1)nn2CCC(C)C (stereo not drawn),31.6µM*
CCCCc1ncc(-c2nccn2C2CCNC2)[nH]1 (stereo not drawn),i
Cn1cc(CN2Cc3c(cc(N4CCOCC4)nc3-c3ccc(CO)cc3)C2=O)cn1,35.5µM*
CS(=O)(=O)c1cnc(NC2CCCCCC2)nc1C1CCCNC1 (stereo not drawn),i
Cc1noc(C)c1-c1cc2cc(C(C)C)oc2c(NCCc2ccccn2)n1,i
SMILES,KDM5B inhibitor
CCCn1nnnc1CN1CCC(C(=O)c2ccc3c(c2)OCCO3)CC1,i
CC(C)c1ccc(C#N)c(N2CC[C@H](N3CCOCC3)[C@H](CCCO)C2)n1,28.2µM*
O=c1n(-c2ccc(Cl)cc2)nc2n1CCN(Cc1ccccc1)C2,i
Cn1cccc1CN1CCC2(CC1)C(=NC1CCCC1)NC(=O)N2c1cc(F)cc(F)c1,i
COc1ccc(C2(C(=O)N(C)Cc3ccc(F)cc3)CCOCC2)cc1,i
COc1ccc(-c2cc3c(ccn3C)c(C(=O)NCc3cccnc3)n2)cc1,i
COc1ccc(C)cc1CN(C)C(=O)Cn1c(=O)c2c(ncn2C)n(C)c1=O,i
COc1ccc(-c2ccc3ncc(Nc4ccnc(N5CCOCC5)c4)n3n2)cc1OC,i
CSc1ccc(-c2ccc3c(c2)C(=O)N2CC[C@H](NC(=O)C4CCCC4)[C@H]2C(=O)N3)cc1,25.1µM*
NC(=O)C1CCN(C(=O)c2ccc3nc(C(F)(F)F)sc3c2)CC1,i
O=C1COc2ccc(OCC3CC3)nc2CN1Cc1ccc(C(F)(F)F)cc1,i
COc1ccc(-c2nc(-c3ccccc3)nc3c2CN(C(=O)C2CC2)CC3)cc1,i
CCOc1cc(CNC(=O)c2ncoc2-c2cccc(Cl)c2)ccc1OC,i
O=C(NCC(F)(F)F)C1CCCN(Cc2cccc(F)c2)C1 (stereo not drawn),i
COCc1ccc(CNC(=O)CC(C)(C)C)cc1,i
CCOc1cccc(CNCc2cccnc2)c1OCc1ccc(C)cc1,i
O=C(CCc1ccccc1)N1CCc2c(nc(-c3ccc(F)cc3)[nH]c2=O)C1,i
COc1ccc(C(=O)N2CCc3ccc(C(=O)NCc4cccnc4)cc32)cc1,i
COc1ccc(C(=O)COC(=O)c2ccc(F)cc2F)c(OC)c1,i
COc1cccc(C(=O)N[C@@H]2CN(c3ncccn3)C[C@H]2CN(C)C)c1,31.6µM*
COc1ccc(C2(C(=O)N[C@@H]3CN(c4ncccn4)C[C@H]3CN(C)C)CC2)cc1,28.2µM*
Cc1ccc(C(=O)NC2CCCN(c3cc(-c4ccccc4)[nH]n3)C2)s1 (stereo not drawn),i
CN1CCC(NC(=O)CCc2ncc(-c3ccccc3)o2)CC1,i
CC1(CCCCN2CCOCC2)COc2ccc(C(=O)NCc3ccc(F)cc3)cc2N1 (stereo not drawn),28.2µM*
COc1ccc2[nH]c(C(=O)N[C@H]3COC[C@H]3Cc3cc(C)no3)c(C)c2c1,22.4µM*
Cn1c(CN2CCN(c3ncccc3C#N)CC2)nnc1C1CC(N)C1 (stereo not drawn),i
NC(=O)NC(=O)COC(=O)c1ccc(F)cc1F,i
Cc1ccccc1-c1cnc2[nH]cc(CC(=O)NCc3ccccc3)c2c1,i
COc1ccc(S(=O)(=O)NCCNc2cc(C)nc3ccnn23)cc1,28.2µM*

# Source: PubChem
